“And” between values parts separate entries of the source, which are not always exact repeats. Identical values can stand only once. The campaign covered roughly 5,500 compounds. About 2,000 (36%) were called active. Roughly 18% stayed inconclusive and do not appear here. Cut-off read from the data, not from the text of the source: active = normalized growth mostly below about 0.91 (no sharp cut-off); inconclusive = no clear call, values can overlap the other calls; inactive = mostly above about 0.92. Some of the results follow.
Test: chemical genetic growth profiling, strain panel (AID 1159580);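 note: tested at 20 µM; growth read once vehicle control cultures reached saturation at 30 °C; 1 = growth at the plate median or of vehicle wells; lower values mean less growth of the strain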
Conditions: S. cerevisiae deletion strains, growth OD

Measured: normalized growth

COC(=O)c1cc(=O)c(O)c2c(O)c(O)ccc2c1
active: locus YCL029C, strain bik1, stronger effect = lower value 0.713 | locus YDL035C, strain GPR1, stronger effect = lower value 0.512 | locus YDL074C, strain BRE1, stronger effect = lower value 0.743 | locus YDL101C, strain DUN1, stronger effect = lower value 0.778 | locus YDL185W, strain tfp1, stronger effect = lower value 0.631 | locus YDL192W, strain arf1, stronger effect = lower value 0.772 | locus YDR101C, strain arx1, stronger effect = lower value 0.842 | locus YDR137W, strain rgp1, stronger effect = lower value 0.821 | locus YDR150W, strain NUM1, stronger effect = lower value 0.852 | locus YDR162C, strain NBP2, stronger effect = lower value 0.275 | locus YDR318W, strain mcm21, stronger effect = lower value 0.856 | locus YDR502C, strain sam2, stronger effect = lower value 0.891 | locus YER155C, strain BEM2, stronger effect = lower value 0.922 | locus YER167W, strain BCK2, stronger effect = lower value 0.862 | locus YGL078C, strain dbp3, stronger effect = lower value 0.732 | locus YGL086W, strain mad1, stronger effect = lower value 0.71 | locus YGL248W, strain PDE1, stronger effect = lower value 0.73 | locus YGR078C, strain PAC10, stronger effect = lower value 0.713 | locus YGR135W, strain pre9, stronger effect = lower value 0.795 | locus YGR229C, strain SMI1, stronger effect = lower value 0.151 | locus YHR030C, strain SLT2, stronger effect = lower value 0.604 and 0.636 | locus YHR079C, strain IRE1 (second series), stronger effect = lower value 0.874 | locus YHR079C, strain IRE1, stronger effect = lower value 0.81 | locus YHR129C, strain ARP1, stronger effect = lower value 0.681 | locus YHR200W, strain rpn10, stronger effect = lower value 0.878 | locus YIL066C, strain RNR3, stronger effect = lower value 0.552 | locus YIL073C, strain SPO22, stronger effect = lower value 0.416 | locus YIL125W, strain kgd1, stronger effect = lower value 0.812 | locus YJL095W, strain BCK1, stronger effect = lower value 0.59 and 0.624 | locus YJL168C, strain set2, stronger effect = lower value 0.924 | locus YJL187C, strain SWE1 (second series), stronger effect = lower value 0.627
inactive: locus YAL021C, strain ccr4, stronger effect = lower value 1 | locus YAL026C, strain drs2, stronger effect = lower value 0.968 | locus YAL030W, strain snc1, stronger effect = lower value 0.991 | locus YBL061C, strain skt5, stronger effect = lower value 0.988 | locus YBR009C, strain hhf1, stronger effect = lower value 0.985 | locus YBR021W, strain FUR4, stronger effect = lower value 1.07 | locus YBR023C, strain chs3, stronger effect = lower value 0.995 | locus YBR171W, strain sec66, stronger effect = lower value 0.976 | locus YBR229C, strain ROT2, stronger effect = lower value 0.976 | locus YBR231C, strain swc5, stronger effect = lower value 0.976 | locus YBR279W, strain paf1, stronger effect = lower value 1 | locus YCL011C, strain gbp2, stronger effect = lower value 1 | locus YCL016C, strain dcc1, stronger effect = lower value 0.989 | locus YCL061C, strain MRC1, stronger effect = lower value 0.987 | locus YCL069W, strain vba3, stronger effect = lower value 1 | locus YCR088W, strain abp1, stronger effect = lower value 0.997 | locus YDL005C, strain med2, stronger effect = lower value 1.01 | locus YDL040C, strain nat1, stronger effect = lower value 0.986 | locus YDR001C, strain nth1, stronger effect = lower value 0.999 | locus YDR069C, strain doa4, stronger effect = lower value 0.955 | locus YDR159W, strain sac3, stronger effect = lower value 0.947 | locus YDR195W, strain ref2 0.934 | locus YDR297W, strain sur2, stronger effect = lower value 0.987 | locus YDR334W, strain swr1, stronger effect = lower value 0.983 | locus YDR335W, strain msn5, stronger effect = lower value 0.994 | locus YDR388W, stronger effect = lower value 0.954 | locus YDR392W, strain spt3, stronger effect = lower value 0.99 | locus YEL003W, strain gim4, stronger effect = lower value 0.996 | locus YEL037C, strain rad23, stronger effect = lower value 0.997 | locus YEL061C, strain CIN8 (second series), stronger effect = lower value 0.994 | locus YER015W, strain faa2, stronger effect = lower value 0.985 | locus YER016W, strain bim1, stronger effect = lower value 0.973 | locus YER110C, stronger effect = lower value 0.988 | locus YER111C, strain swi4, stronger effect = lower value 0.976 | locus YER155C, strain BEM2 (second series), stronger effect = lower value 0.977 | locus YFR010W, strain ubp6, stronger effect = lower value 0.958 | locus YGL167C, strain pmr1, stronger effect = lower value 0.98 | locus YGL173C, strain kem1, stronger effect = lower value 0.984 | locus YGL227W, strain vid30, stronger effect = lower value 0.988 | locus YGL240W, strain doc1, stronger effect = lower value 1.01 | locus YGL253W, strain hxk2, stronger effect = lower value 0.998 | locus YGR252W, strain gcn5, stronger effect = lower value 0.948 | locus YHR013C, strain ard1, stronger effect = lower value 1.04 | locus YHR027C, strain rpn1, stronger effect = lower value 0.991 | locus YHR094C, strain hxt1, stronger effect = lower value 0.968 | locus YHR142W, strain chs7, stronger effect = lower value 1.02 | locus YIR030C, strain dcg1, stronger effect = lower value 0.932 | locus YJL092W, strain hpr5, stronger effect = lower value 0.991 | locus YJL095W, strain BCK1 (second series), stronger effect = lower value 0.99 | locus YJL115W, strain asf1, stronger effect = lower value 0.99 | locus YJL129C, strain trk1, stronger effect = lower value 0.997 | locus YJL134W, strain LCB3, stronger effect = lower value 0.958 | locus YJL154C, strain vps35, stronger effect = lower value 1.02 | locus YJL164C, strain tpk1, stronger effect = lower value 0.995 | locus YJL166W, strain qcr8, stronger effect = lower value 0.999 | locus YJL187C, strain SWE1, stronger effect = lower value 0.992

— PubChem BioAssay AID1159580 (chemical genetic matrix, 2015)
